Compound activity (PubChem BioAssay)
Hits are enriched below; roughly 3.9% of the tested compounds scored in any of these assays.
KKLEB tox: counter-screen for CF NF-kB inhibitors: cytotoxicity | KKLEB CF airway cells viability, ATPlite luminescence, overnight; hits give low values; cells stimulated with P. aeruginosa culture filtrate | activity change (cytotoxicity), % at 5 µM | hit rate 0.36% among 360,000 | AID 602141;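 active means corrected activity change at or below -50% at 5 µM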
TROY NFkB inh: TROY signaling inhibition; Q293 LMP1-TROYcd NF-kB luciferase reporter, 4 h; inhibition, % at 10 µM; hit rate 0.98% among 360,000; AID 1347056;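 active means compounds whose plate-normalised and pattern-corrected inhibition of the luciferase reporter signal at the single screening dose is 50% or more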
CF NFkB block: cystic fibrosis NF-kB activation inhibition | KKLEB NF-kB-GFP reporter, PAF-induced, GFP fluorescence overnight | inhibition, % at 5 µM | hit rate 0.86% among 360,000;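 active means at least 50% inhibition at 5 µM, scaled per plate between neutral and stimulator controls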;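 further: PAF is a Pseudomonas aeruginosa culture filtrate used as stimulus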
HIF-2a block: blocks HIF-2a reporter activity; inhibition, % at 18.8 µM; hit rate 0.72% among 360,000; AID 624352; 786-0 RCC cells HIF-2a reporter, luciferase luminescence, overnight;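 active means inhibition of the luminescence signal of 40% or more relative to plate controls, in a single-dose primary screen at 18.75 µM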
Peg3 promoter: reduces Peg3 promoter-driven luciferase expression in HeLa | HeLa PEG-Prom luciferase reporter, luminescence, overnight | inhibition, % at 20 µM | hit rate 1.7% among 360,000 | AID 588405;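 active means inhibition of at least 50% at 20 µM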
TWEAK Fn14 block: blocks TWEAK-Fn14 interaction in a reporter cell assay | inhibition, % at 10 µM | hit rate 2% among 360,000 | TWEAK-stimulated Fn14 reporter cells, luciferase luminescence, 8 h | AID 1159606; in the data active means inhibition above about 50%
Of the large screens only hits and unclear results are named; the others gave an inactive call.

CC(C)C[C@@H](CN1CCC[C@@H]1CN1C(=S)NC[C@@H]1Cc1ccccc1)N1C[C@H](Cc2ccc(O)cc2)N(CC2CCCCCC2)C1=S	none
O=[N+]([O-])c1cc(-c2nc(-c3ccncc3)no2)ccc1Cl	Peg3 promoter 105
CC1(C(=O)NS(=O)(=O)Cc2ccccc2)CCN1C(=O)c1ccc(C2CCCCC2)cc1 (centres undefined)	none
O=C(/C=C/c1ccco1)Nc1sc2c(c1C(=O)O)CCC2	none
Cc1ccc(NC(=O)Cn2cnc(C(=O)Nc3ccc(C)c(C)c3)n2)cc1C	none
CN(C)CCCN(C(=O)CCc1ccccc1)c1nc2ccc(Cl)cc2s1	Peg3 promoter 108
COc1ccccc1C(=O)Nc1nc(-c2ccc3c(c2)OCCO3)cs1	TROY NFkB inh 51
CN(C)c1ccc(N=Cc2ccco2)cc1	TWEAK Fn14 block 51
CC(=O)OCC(=O)C1(O)CCC2C3CCC4=CC(=O)C=CC4(C)C3C(O)CC21C (centres undefined)	CF NFkB block 74.9
CC1=CN2C(c3cccc([N+](=O)[O-])c3)=NON(c3ccc(C)cn3)C2C=C1 (centres undefined)	TROY NFkB inh 60
COc1ccc(Cl)cc1NC(=O)c1cc(-c2ccccc2O)n[nH]1	none
CC(C)c1ccc2[nH]c(O)c(N=NC(=O)c3cccc(S(=O)(=O)N4CCCCC4)c3)c2c1	TWEAK Fn14 block 55
NC(=O)C1CN(C(=O)c2cccc(S(=O)(=O)N3CCc4ccccc43)c2)c2ccccc2O1 (centres undefined)	none
CCC(C)n1c(C)nc2c(c1=O)c1nc3ccccc3nc1n2CCC1=CCCCC1 (centres undefined)	Peg3 promoter 76.6
CCC(Oc1ccccc1OC)C(=O)Nc1ccc2c(c1)OCCO2 (centres undefined)	TWEAK Fn14 block 59
c1ccc(-c2csc3ncnc(NCCCN4CCOCC4)c23)cc1	none
CC(=O)c1ccc(NCCC(=O)c2ccccc2)cc1	TWEAK Fn14 block 69
O=C(Nc1ccc(NC(=O)c2ccco2)nc1)c1ccccn1	TWEAK Fn14 block 52
Cc1ccc([C@@H]2[C@@H]3C(=O)N(C)C(=O)[C@@H]3[C@]3(Cc4ccccc4)C(=O)N(Cc4ccccn4)CC(=O)N23)o1	none
C(=C\c1ccccc1)/C=N/Nc1nc(N2CCCCC2)nc(N2CCCCC2)n1	Peg3 promoter 51.0
COc1cc(N=Nc2ccc(Br)cc2)cc(C=O)c1O	CF NFkB block 84.9, TWEAK Fn14 block 86.7
Cc1cc(-c2nn(-c3ccccc3F)cc2CN2CCN(c3ccccn3)CC2)c(C)s1	none
COc1ccc(NC(=O)c2cccnc2Sc2ccccc2)c(OC)c1	none
CN(C)S(=O)(=O)c1cccc(NC(=O)c2sccc2-c2ccccc2)c1	none
CC(=O)c1c(C)[nH]c(C(=O)Nc2ccc(N3CCCCCC3)cc2)c1C	TWEAK Fn14 block 72.3
COc1ccc(C(CC(=O)Nc2nccs2)n2cccc2)cc1 (centres undefined)	none
CC(=O)Nc1ccc(SC[C@H](C)CN2CC[C@H](C(C)(C)C)CCC2=O)cc1	none
Cc1ccc(S(=O)(=O)N2CCOCC2)cc1NC(=O)COC(=O)CNC(=O)c1ccc(C(C)(C)C)cc1	none
CCN(CC)C(=O)CN(c1cc(Cl)ccc1OC)S(=O)(=O)c1ccc(C)c([N+](=O)[O-])c1	none
COc1ccc(-c2cc(CCCC(=O)N3CCN(c4ccc(OC)cc4)CC3)no2)cc1	TWEAK Fn14 block 51
COc1ccc(C)cc1NC(=O)CN(C)S(=O)(=O)c1ccc2c(c1)c(=O)n(C)c(=O)n2C	none
CCOc1cnn(-c2cc(Oc3ccc(C)cc3)ncn2)c(=O)c1Cl	none
CC(=O)c1ccc(NC(=O)Nc2ccncc2)cc1	TWEAK Fn14 block 58
COC(=O)c1ccc(COC(=O)c2[nH]c(C)c(C(C)=O)c2C)o1	none
COc1ccc(NS(=O)(=O)c2cc(NC(=O)CCSc3ccccc3)ccc2OC)cc1	TWEAK Fn14 block 58
Cn1ccc2c(-c3cccc(C=O)c3)cc3c(c21)C1CCC3C1 (centres undefined)	TROY NFkB inh 65
CC(C)(O)C#Cc1ccc(C(=O)N2CCC(C(N)=O)(N3CCCCC3)CC2)o1	none
Cc1ccc(C)c(S(=O)(=O)N/N=C/c2ccc(N3CCOCC3)cc2)c1	none
O=S(=O)(O)c1ccc(O)c2cc(Nc3ccccc3)ccc12	TWEAK Fn14 block 79
O=C(Nc1nc(-c2cccs2)cs1)c1ccc(S(=O)(=O)N2CCCC2)cc1	TROY NFkB inh 66, TWEAK Fn14 block 93
CC(C)c1nnc(NC(=O)CCCC(=O)O)s1	TWEAK Fn14 block 76 (no result: TROY NFkB inh)
O=C(OCC(=O)N1CCN(c2ccccc2)CC1)c1ccc(Cl)cc1[N+](=O)[O-]	none
COc1ccccc1NS(=O)(=O)c1cc(NC(=O)c2ccccc2F)ccc1N1CCOCC1	none
COc1cc(C(=O)Nc2scc(-c3ccc(Br)cc3)c2C(=O)O)cc(OC)c1OC	TROY NFkB inh 71.9
CCOc1ccc(C(=O)NCCn2cc(SCC(=O)Nc3cc(C)on3)c3ccccc32)cc1	TROY NFkB inh 56
COC(=O)/C=C1/C(=O)N/C(=N\c2nc(C)cc(C)n2)N1c1ccc(OC)cc1	none
COc1cccc(/C=N/NC(=O)c2cccc([N+](=O)[O-])c2)c1OS(=O)(=O)c1ccccc1	none
N#Cc1c(Cl)cccc1N1CCCC1	none
CCOC(=O)c1ccc2ncc(C(=O)OCC)c(NCCN3CCOCC3)c2c1	none
O=C(C[C@H]1CC[C@H]2[C@@H](COC[C@@H](O)CN2S(=O)(=O)c2ccccc2)O1)N[C@@H]1CCN(Cc2ccccc2)C1	none (no result: KKLEB tox, TROY NFkB inh, CF NFkB block, Peg3 promoter, TWEAK Fn14 block)
O=C(c1cccs1)c1no[n+]([O-])c1C(=O)c1cccs1	KKLEB tox -94, CF NFkB block 93, HIF-2a block 63, Peg3 promoter 93
O=[N+]([O-])c1ccccc1C=NNC(=S)NN=Cc1ccccc1[N+](=O)[O-]	none
CC(C)N1CCc2c(sc(NC(=O)c3ccc(S(=O)(=O)N4CCCCC4C)cc3)c2C(N)=O)C1 (centres undefined)	Peg3 promoter 67.6
Cc1ccc(C(=O)/C=C\C(=O)c2ccc(C)cc2)cc1	none
N#Cc1ccccc1OCC(=O)Nc1ccc(N2CCOCC2)cc1N1CCOCC1	none
CCc1nc2ccc(C(=O)Nc3cc(-c4ccccc4)ccc3OC)cn2c1N(CC)CCN(C)C	Peg3 promoter 84
